# Bioassay records as filed in PubChem.
# CYP2C9 inh = inhibitors of human CYP2C9; P11712; CYP2C9 Supersomes, luciferin-H conversion, luminescence; inhibition, % at 5 µM; 96,000 compounds, 20% hits; AID 777;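 active means blocking of liver enzyme CYP2C9 beyond about 50% at 5 µM, limit read from the data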
# Target sequence (P11712 whole entry, looked up): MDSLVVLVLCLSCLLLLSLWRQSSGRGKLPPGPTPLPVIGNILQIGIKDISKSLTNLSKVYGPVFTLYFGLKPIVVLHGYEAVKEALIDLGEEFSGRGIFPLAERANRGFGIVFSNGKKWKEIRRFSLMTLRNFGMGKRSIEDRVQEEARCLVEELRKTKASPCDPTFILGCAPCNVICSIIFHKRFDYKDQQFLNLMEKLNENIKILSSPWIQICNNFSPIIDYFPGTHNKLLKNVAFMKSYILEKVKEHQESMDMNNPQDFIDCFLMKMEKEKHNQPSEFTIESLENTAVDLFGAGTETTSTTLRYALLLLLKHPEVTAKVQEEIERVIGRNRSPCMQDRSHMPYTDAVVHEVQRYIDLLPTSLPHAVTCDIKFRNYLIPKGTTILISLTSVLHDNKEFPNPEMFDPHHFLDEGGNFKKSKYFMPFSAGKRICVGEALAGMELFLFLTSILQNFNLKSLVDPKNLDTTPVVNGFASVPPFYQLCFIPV
# Measles CPE = protection of cells from measles virus; Measles virus-infected cells, CPE protection, absorbance; protection (pct of control), % at 4 µM; 140,000 compounds, 1.5% hits; in the data active means protection mostly above about 24%, no sharp cut-off; inactive means mostly below about 26%
# CYP2C19 activ = cytochrome P450 2C19 (human) activation; recombinant CYP2C19, luciferin-H EGE luminescence; hits give high values; 0 = fully inhibited enzyme, 1 = untreated enzyme; activation factor at 5 µM; 96,000 tested, under 10 active; AID 1025;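 active means activation factor of at least 2 at 5 µM in the primary screen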;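 further: 0 = wells with 2.5 mM tranylcypromine and 1 = vehicle-only wells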
# CYP2C19 inhib = blocks human cytochrome P450 2C19; CYP2C19 Supersomes, luciferin-H EGE luminescence, 30 min; inhibition, % at 5 µM; 96,000 compounds, 21% hits; AID 778;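 active means CYP2C19 inhibition above a set limit at 5 µM in the primary screen, cut at about 50% in these data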;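 further: plate controls were negative control wells for no effect and 2.5 mM tranylcypromine positive control for full effect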
# CYP2C9 activ = increases human cytochrome P450 2C9 activity; P11712; recombinant CYP2C9, luciferin-H conversion, luminescence; hits give high values; factor 1 = untreated enzyme, 0 = blocked; activation factor at 5 µM; 96,000 compounds, 1.4% hits; AID 1024;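 active means activation factor of 2 or more for CYP2C9 at a 5 µM dose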;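 further: 0 = sulfaphenazole-blocked wells and 1 = vehicle-only wells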
# Numbers without * were called inactive; · = not tested or not shown. In the library only some 22% were active in any assay of this set; here they are far more common.
SMILES,CYP2C9 inh,Measles CPE,CYP2C19 activ,CYP2C19 inhib,CYP2C9 activ
COc1cccc(NS(=O)(=O)c2ccc3[nH]cc(C(=O)N(C)Cc4ccco4)c(=O)c3c2)c1,70.7*,4.1,0.5,48.1,0.3
COc1ccc(C(=O)/C=C/c2ccc(OC)c(O)c2)c(F)c1,·,16.1,·,·,·
O=C(c1ccc(-c2ccccc2)cc1)N1CCCC1,8.5,4.8,0.9,7.4,0.9
CC1(C)CC(CC(=O)O)(c2ccc(F)cc2)CCO1 (configuration not stated),12.8,7.8,1,4.9,0.9
O=C(CSc1nnc(CNC(=O)c2cccs2)o1)NCCc1ccccc1,·,9.8,·,·,·
Cc1cc2ncn(C(=O)N3CCCCC3)c2cc1C,6.1,7.5,0.2,81.6*,0.9
Cc1ccc2c(c1)[nH]c1c(=O)n(Cc3ccccn3)cnc12,8.9,21.1,0.8,21.3,0.9
O=C(O)CCS(=O)(=O)Cc1ccccc1Cl,16.9,1.9,1,3.2,0.8
CCc1sc(N(C(=O)Cc2ccccc2)c2ccc(F)cc2)nc1-c1ccccc1,50.9*,5.4,0.1,86.3*,0.5
CN(c1ccc(C(=O)NCCSCc2ccccc2)cc1)S(=O)(=O)c1ccccc1,68.7*,2.0,0.6,37.0,0.3
COc1ccc(CNC(=O)C/C(C)=N/NC(=O)C(c2ccccc2)c2ccccc2)cc1,55.5*,7.6,0.9,14.5,0.4
Cc1ccc(CN2C(=O)CCC2C(=O)NCCN2CCOCC2)cc1 (configuration not stated),4.4,3.6,0.8,18.6,1
O=C(NCCCn1ccnc1)c1ccc2c(c1)OCCO2,58.4*,5.9,0,96.6*,0.4
Cc1cccc(NC(=O)C2CCCN(S(=O)(=O)c3cccc4nsnc34)C2)n1 (configuration not stated),46.0,3.6,0.8,15.1,0.5
O=C(COC(=O)/C=C/c1ccco1)Nc1cccc([N+](=O)[O-])c1,·,21.6,·,·,·
COc1cccc(N2CCN(C(=O)CN(C)S(=O)(=O)c3ccc4c(c3)CCC(=O)N4)CC2)c1,45.7,1.8,0.9,12.9,0.5
CNC(=O)c1ccc(-c2sc3nc(N4CCOCC4)c4c(c3c2N)CC(C)(C)OC4)o1,51.5*,14.1,0.9,5.4,0.5
CC(C)C(NC(=O)C12CC3CC(CC(C3)C1)C2)C(=O)O (configuration not stated),5.3,12.4,1,0.0,0.9
COc1ccccc1[C@@H]1C(c2cccc(C)c2)=NN(c2ccccc2)[C@H]1C(=O)N1CCOC1=O,·,5.5,·,·,·
Cc1ccccc1[C@@H]1C(C#N)=C(N)S[C@H]1C(=O)c1ccccc1,98.3*,23.8,0,100.1*,0
CC1=C(C#N)C(c2ccc3ncccc3c2)C(C#N)=C(C)N1,68.7*,4.8,0.2,83.2*,0.3
O=C(C1CCCCN1S(=O)(=O)c1ccccc1)N1CCN(C(c2ccccc2)c2ccccc2)CC1 (configuration not stated),38.9,25.3,0.8,22.7,0.6
CC(=O)N1CCc2c(sc(NC(=O)CN3C(=O)CCC3=O)c2C(N)=O)C1,·,17.0,·,·,·
CCOC(=O)c1[nH]c(C)c(C(=O)OCc2c(C)noc2C)c1C,65.1*,1.1,0.7,33.2,0.3
CCCCCOC(=O)c1ccc(NC(=O)c2ccco2)cc1,93.6*,10.5,0.2,79.5*,0.1
SMILES,CYP2C9 inh,Measles CPE,CYP2C19 activ,CYP2C19 inhib,CYP2C9 activ
COc1cccc(C(=O)NCC(=O)n2nc(C)cc2C)c1,-19.2,13.0,1.1,-6.4,1.2
Cc1ccc2nc(-c3ccc4c(c3)OCCO4)cc(C(=O)O)c2c1,81.1*,8.3,0.7,28.1,0.2
CO/N=C(/CS(=O)(=O)Cc1ccccc1Cl)c1ccc(Cl)cc1Cl,3.6,3.7,0.5,52.4*,1
CN1CCN(c2ccc(C(=O)c3ccc(F)cc3)cc2)CC1,5.9,20.4,0.5,51.6*,0.9
Cn1c(=O)c2c(nc(NCc3cccnc3)n2Cc2ccc(Cl)cc2)n(C)c1=O,70.2*,7.8,0.5,54.1*,0.3
O=C(NC(=S)NCc1ccccc1)c1ccc2c(c1)OCO2,·,30.9*,·,·,·
CCOC(=O)c1c(C)nc2sc3c(=O)n(-c4ccc(C(C)=O)cc4)cnc3c2c1-c1ccc(Cl)cc1,87.9*,2.2,0.1,93.8*,0.1
Cc1cc(C)n(-c2nc3ccccc3c(=O)n2OCC(=O)OCc2ccccc2)n1,18.1,3.9,0.9,6.0,0.8
N#CCCN(C(=O)Nc1ccc(Cl)c(Cl)c1)c1ccccc1,·,5.3,·,·,·
COc1ccc(NC(=O)CC2C(=O)N(c3ccc(Cl)cc3)C(=S)N2CCc2ccncc2)cc1 (configuration not stated),96.7*,2.1,0.1,87.7*,0
COc1ccc(OC)c(CCNC(=O)C2CCN(c3nnc(-n4cccc4)s3)CC2)c1,65.4*,2.0,0.1,92.7*,0.3
O=C(OCc1nc2scc(-c3ccccc3)c2c(=O)[nH]1)c1cccc([N+](=O)[O-])c1,·,8.5,·,·,·
O=C(C1CCCN1C(=O)c1cccs1)N1CCc2ccccc21 (configuration not stated),17.9,2.7,0.5,53.9*,0.8
CCCCN(C)C(=O)CSc1nc(NCc2ccc(OC)cc2)c2ccccc2n1,43.7,25.6,0.5,53.8*,0.6
CN(CCc1ccccn1)c1ncnc2[nH]ncc12,2.6,7.4,0.9,12.1,1
Cc1ccc(C)n1-c1ccc(C(=O)NCC2CCCO2)cc1 (configuration not stated),18.0,9.8,0.4,57.9*,0.8
Cc1coc(NC(=O)CSc2nc(-c3ccncc3)cc(C(F)(F)F)c2C#N)n1,35.3,9.3,0.8,19.7,0.6
NC(=O)C1(N2CCCCC2)CCN(C(=O)CCCn2c(=O)[nH]c3ccsc3c2=O)CC1,29.6,15.6,1,-2.4,0.7
COc1ccc(OC)c(NC(=O)CC2C(=O)NCCN2C(=O)Nc2cccc(Cl)c2)c1 (configuration not stated),71.5*,2.8,0.6,41.3,0.3
C/C(=C\C(=O)c1ccccc1)Nc1ccc2c(c1)OCO2,·,29.5*,·,·,·
CSc1ccc(Cc2ccc(Cl)cc2Cl)nn1,30.0,8.5,0.6,39.9,0.7
Cc1cc(S(=O)(=O)N2CC(=O)N(CCc3ccccc3)C(=O)C2)ccc1F,8.1,14.6,0.9,9.8,0.9
CS(=O)(=O)NCCCNc1ccc(Cl)cc1[N+](=O)[O-],47.6,9.7,0.3,66.3*,0.5
COc1ccccc1OCC(=O)Nc1ccc(S(=O)(=O)Nc2nc(C)cc(C)n2)cc1,70.1*,12.0,0.6,37.5,0.3
O=C(c1ccccc1C(=O)N1CCN(c2ccc(F)cc2)CC1)N1CCN(c2ccc(F)cc2)CC1,87.8*,1.8,0.5,54.0*,0.1
Cc1cc(Cl)c(S(=O)(=O)NC(C)C)cc1OCC(N)=O,·,4.3,·,·,·
COCCN(C(=O)CN1CCN(S(=O)(=O)c2ccc(F)cc2)CC1)c1c(N)n(Cc2ccccc2)c(=O)[nH]c1=O,·,3.0,·,·,·
Cc1ccc(-c2c3c(=O)n(C)c(=O)n(C)c3cn2Cc2cccnc2)cc1,3.0,8.6,0.7,30.6,1
CCCCOc1cccc(C(=O)NC(=S)Nc2cccc(C(F)(F)F)c2)c1,·,11.7,·,·,·
